Drawing on PubChem BioAssay, this text covers growth inhibition, inhibition and outcome for 20 compounds.

SMILES strings stand for the structures. Values without a mark were called inactive. For some of these results: Results with a measured potency or affinity are listed apart. Active and inactive are the calls of the source. Unless noted, no rule for the calls is given here.

Assay [1] can be described thus: antimalarial activity against Dd2 strain (AID 2302;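 active = growth inhibition above 50% at the single 2 µM test dose, taken to imply half-maximal potency below 2 µM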;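 also: 0% = DMSO untreated growth and 100% = chloroquine plus artemisinin killed control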). The conditions noted are these: P. falciparum Dd2 in RBCs, LDH growth readout, 72 h; at 2 µM; stronger effect = higher value.
Assay [2] in a line: HepG2 cytotoxicity, primary screen, cytotoxicity control for P. falciparum antimalarial project, cell-based, ATP luminescence (AID 2303;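 active = inhibition above 50%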;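 also: 0% = DMSO wells and 100% = digitonin-killed cells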). The conditions noted are these: HepG2 viability, 24-48 h, at 10 µM, stronger effect = higher value.
Assay [3] addresses L-lactate dehydrogenase (Plasmodium falciparum (isolate CDC / Honduras)) (UniProt Q27743). As to the kind of experiment: PfLDH activity inhibition – cell lysate, 3D7 strain, counter-screen for P. falciparum growth inhibition project (AID 2304).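 Also: 0% = vehicle and 100% = reference inhibitor.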 The conditions noted are these: P. falciparum 3D7 crude extract, LDH APAD/NBT absorbance; at 2 µM; stronger effect = higher value.
Assay [4] is described as follows: inhibition of 3D7 malaria parasite growth – strain 3D7 (AID 2306).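 Also: 0% = DMSO wells and 100% = chloroquine plus artemisinin control wells.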 The following applies: P. falciparum 3D7 erythrocytic growth, LDH absorbance, 72 h; at 2 µM; stronger effect = higher value.
The target of assay [5] is Calcium-dependent protein kinase 1 (Plasmodium falciparum (isolate 3D7)) (UniProt P62344). Nature of the assay: PfCDPK1 kinase inhibitors, biochemical, TCAMS library (AID 1159585; cut-off not given, nearly all actives have IC50 up to about 0.98 µM;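 also: inhibitors leave more ATP so luminescence rises with inhibition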). The conditions noted are these: recombinant PfCDPK1, Kinase-Glo ATP depletion luminescence.
Sequence of Calcium-dependent protein kinase 1 (Plasmodium falciparum (isolate 3D7)) (P62344 whole entry, looked up): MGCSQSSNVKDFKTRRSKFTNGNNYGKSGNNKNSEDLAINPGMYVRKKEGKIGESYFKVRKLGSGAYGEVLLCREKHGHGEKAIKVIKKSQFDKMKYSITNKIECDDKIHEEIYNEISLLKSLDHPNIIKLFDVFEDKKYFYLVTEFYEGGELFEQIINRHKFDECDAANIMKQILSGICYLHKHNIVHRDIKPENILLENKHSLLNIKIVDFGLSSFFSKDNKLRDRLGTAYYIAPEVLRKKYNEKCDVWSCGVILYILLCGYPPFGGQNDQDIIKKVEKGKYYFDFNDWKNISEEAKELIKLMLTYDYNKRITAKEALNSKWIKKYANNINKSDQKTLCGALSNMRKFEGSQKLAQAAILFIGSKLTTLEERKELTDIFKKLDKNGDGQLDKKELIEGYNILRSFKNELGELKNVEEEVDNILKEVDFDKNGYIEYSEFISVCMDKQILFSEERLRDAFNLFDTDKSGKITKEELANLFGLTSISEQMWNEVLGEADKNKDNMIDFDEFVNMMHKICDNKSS
Assay [6] addresses Plasmodium falciparum protein kinase 6 (PK6, PF3D7_1337100) (UniProt Q8IDW1). As to the kind of experiment: PfPK6 kinase inhibitors, biochemical, TCAMS library (AID 1159586). The following applies: recombinant PfPK6, Kinase-Glo ATP depletion luminescence.
Assay [7] concerns the target Protein kinase 7 (PK7), Plasmodium falciparum 3D7 (PF3D7_0213400) (UniProt Q7YTF7). As to the kind of experiment: inhibition of Plasmodium PK7 catalytic activity – biochemical, TCAMS antimalarial set, Kinase-Glo luminescence (AID 1159587). The following applies: recombinant PfPK7, Kinase-Glo ATP depletion luminescence. (In general: Kinase-Glo reads ATP consumption through a luciferase reaction.)

In assay [8] the target is Calcium-dependent protein kinase 4 (Plasmodium falciparum (isolate 3D7)) (UniProt Q8IBS5). As to the kind of experiment: PfCDPK4 kinase inhibitors, biochemical, TCAMS library (AID 1159588; cut-off not given, nearly all actives have IC50 up to about 0.91 µM). The following applies: recombinant PfCDPK4, Kinase-Glo ATP depletion luminescence.
Sequence of Calcium-dependent protein kinase 4 (Plasmodium falciparum (isolate 3D7)) (Q8IBS5 whole entry, looked up): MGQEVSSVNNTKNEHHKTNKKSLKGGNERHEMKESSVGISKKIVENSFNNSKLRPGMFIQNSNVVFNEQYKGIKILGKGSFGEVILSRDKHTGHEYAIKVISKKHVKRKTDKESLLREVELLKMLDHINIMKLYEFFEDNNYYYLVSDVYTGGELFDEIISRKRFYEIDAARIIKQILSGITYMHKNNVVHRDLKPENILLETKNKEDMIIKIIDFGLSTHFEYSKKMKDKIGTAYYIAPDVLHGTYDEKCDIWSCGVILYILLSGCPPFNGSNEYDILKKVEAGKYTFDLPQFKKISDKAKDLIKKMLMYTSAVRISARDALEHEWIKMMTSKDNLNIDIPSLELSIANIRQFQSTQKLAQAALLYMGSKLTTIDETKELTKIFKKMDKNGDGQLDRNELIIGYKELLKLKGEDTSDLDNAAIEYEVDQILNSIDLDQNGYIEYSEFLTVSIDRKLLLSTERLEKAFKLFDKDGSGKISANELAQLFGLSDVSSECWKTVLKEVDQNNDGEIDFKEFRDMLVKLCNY

Sequence of Protein kinase 7 (PK7), Plasmodium falciparum 3D7 (PF3D7_0213400) (Q7YTF7 1-343): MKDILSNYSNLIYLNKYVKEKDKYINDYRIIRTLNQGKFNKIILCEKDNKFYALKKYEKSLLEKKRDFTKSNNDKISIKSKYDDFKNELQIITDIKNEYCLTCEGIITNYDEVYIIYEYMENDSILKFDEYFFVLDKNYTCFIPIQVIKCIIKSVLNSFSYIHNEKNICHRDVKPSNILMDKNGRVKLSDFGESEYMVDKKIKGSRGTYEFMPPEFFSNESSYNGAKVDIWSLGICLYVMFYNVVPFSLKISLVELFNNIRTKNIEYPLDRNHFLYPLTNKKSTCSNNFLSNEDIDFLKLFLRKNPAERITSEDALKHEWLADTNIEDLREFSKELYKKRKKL
Sequence of L-lactate dehydrogenase (Plasmodium falciparum (isolate CDC / Honduras)) (Q27743 whole entry, looked up): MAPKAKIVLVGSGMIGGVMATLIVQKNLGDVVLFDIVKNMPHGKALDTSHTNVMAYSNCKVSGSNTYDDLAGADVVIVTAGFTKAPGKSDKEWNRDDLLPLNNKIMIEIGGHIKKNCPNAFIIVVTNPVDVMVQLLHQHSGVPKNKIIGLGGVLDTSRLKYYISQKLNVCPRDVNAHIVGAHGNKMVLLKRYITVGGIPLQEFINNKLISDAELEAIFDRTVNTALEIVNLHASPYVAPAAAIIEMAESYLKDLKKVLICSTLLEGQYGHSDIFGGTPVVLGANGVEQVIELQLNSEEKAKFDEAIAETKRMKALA
Sequence of Plasmodium falciparum protein kinase 6 (PK6, PF3D7_1337100) (Q8IDW1 1-305): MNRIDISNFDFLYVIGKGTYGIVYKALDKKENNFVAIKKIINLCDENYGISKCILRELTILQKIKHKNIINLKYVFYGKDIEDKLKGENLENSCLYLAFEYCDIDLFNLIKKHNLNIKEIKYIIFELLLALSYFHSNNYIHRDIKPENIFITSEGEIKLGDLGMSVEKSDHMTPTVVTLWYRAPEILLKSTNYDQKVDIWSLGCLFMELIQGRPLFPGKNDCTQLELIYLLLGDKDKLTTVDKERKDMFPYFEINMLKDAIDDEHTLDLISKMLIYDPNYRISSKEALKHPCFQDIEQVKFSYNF

For orientation: inhibition means the change of the read-out against control, counted positive when it falls. On to `O=C(NCCN1CCCC1)c1cccc(-c2ccc(-c3nc4ccc(C(F)(F)F)cc4[nH]3)cc2)c1`, for which the values for the growth inhibition in assay [1] and in assay [4] were 99% (active) and 101% (active), respectively. The inhibition was 34% in assay [2] and -3% in assay [3]. In addition, the result in assay [5], in assay [6], in assay [7] and in assay [8] was inactive.

On to `N#Cc1ccc(N(CCOc2ccc(Cl)cc2)Cc2ccccc2C(F)(F)F)cc1C(F)(F)F`, for which the growth inhibition in assay [1] was 64% (active); in assay [4] it was 91% (active). Further, the inhibition in assay [2] is 3%; in assay [3] it was 2%. For the same compound, the outcome in assay [5], in assay [6], in assay [7] and in assay [8] was inactive.

As to `CCNc1cc(C(=O)N[C@@H](Cc2ccccc2)[C@H](O)CNCc2cc(OC)cc(OC)c2)cc(N2CCCS2(=O)=O)c1`, the growth inhibition in assay [1] was 86% (active); in assay [4], 99% (active). Besides, the values for the inhibition in assay [2] and in assay [3] were -4% and -2%, respectively. Moreover, the result in assay [5], in assay [6], in assay [7] and in assay [8] was inactive.

Turning to `CCOc1cc2ncnc(Nc3ccc(OCc4c(F)cccc4F)c(OC)c3)c2cc1OCC`, the growth inhibition in assay [1] is 60% (active); in assay [4], 96% (active). For the same compound, the figures for the inhibition in assay [2] and in assay [3] were 7% and -2%, respectively. For the same compound, the outcome in assay [5], in assay [6], in assay [7] and in assay [8] was inactive.

Turning to `CC1=C(C(=O)Nc2cc3cn[nH]c3cc2F)C(c2ccc(Cl)c(NS(C)(=O)=O)c2)CC(=O)N1` (stereo not given), the values for the growth inhibition in assay [1] and in assay [4] were 98% (active) and 88% (active), respectively. Further, the inhibition in assay [2] is 2%; in assay [3] it was -1%. Further, the result in assay [5], in assay [6], in assay [7] and in assay [8] was inactive.

For `Nc1nc(N)c2c(ccc3c2ncn3Cc2ccccc2)n1`, the growth inhibition in assay [1] and in assay [4] was 96% (active) in each case. Besides, the inhibition in assay [2] was 71% (active); in assay [3], 4%. Besides, the result in assay [5], in assay [6], in assay [7] and in assay [8] was inactive.

In the case of `Cc1cc(NC(=O)c2ccsc2)ccc1OC1CCN(Cc2ccc(F)cc2)CC1`, the growth inhibition was 47% in assay [1] and 83% (active) in assay [4]. Also, the inhibition was 9% in assay [2] and -2% in assay [3]. Besides, the result in assay [5], in assay [6], in assay [7] and in assay [8] was inactive.

As for `CCCCCC(C)NC[C@@H](O)[C@H](Cc1ccccc1)NC(=O)c1cc(NCC)cc(N2CCCCS2(=O)=O)c1` (stereo not given in full), the results for the growth inhibition in assay [1] and in assay [4] were 79% (active) and 98% (active), respectively. Moreover, the values for the inhibition in assay [2] and in assay [3] were 3% and 0%, respectively. Besides, the outcome in assay [5], in assay [6], in assay [7] and in assay [8] was inactive.

Regarding `CCc1cn(C)c2c(N3CCCC3=O)cc(C(=O)N[C@@H](Cc3ccccc3)[C@H](O)CNC(C)(C)c3cccc(OC)c3)cc12`, the values for the growth inhibition in assay [1] and in assay [4] were 99% (active) and 95% (active), respectively. In addition, the values for the inhibition in assay [2] and in assay [3] were 9% and -1%, respectively. Besides, the outcome in assay [5], in assay [6], in assay [7] and in assay [8] was inactive.

For the compound `COC(=O)C(C)(C)Cc1c(SC(C)(C)C)c2cc(C(C)C)ccc2n1Cc1ccc(Cl)cc1`, the growth inhibition in assay [1] and in assay [4] was 96% (active) each time. For the same compound, the inhibition in assay [2] was -9%; in assay [3], 0%. Besides, the result in assay [5], in assay [6], in assay [7] and in assay [8] was inactive.

Consider `O=C(Nc1cccc(CN2CCCN(Cc3ccccc3)CC2)c1)c1cc2ccccc2s1`, for which the figures for the growth inhibition in assay [1] and in assay [4] were 28% and 87% (active), respectively. Further, the inhibition was 41% in assay [2] and 1% in assay [3]. Further, the outcome in assay [5], in assay [6], in assay [7] and in assay [8] was inactive.

Consider `CCNC(C)(C)CN(Cc1ccc(-c2ccc(C(F)(F)F)cc2)cc1)C(=O)Cn1c(CCc2cccc(F)c2F)nc(=O)c2ccccc21`, for which the growth inhibition in assay [1] was 70% (active); in assay [4], 97% (active). Moreover, the inhibition in assay [2] is 47%; in assay [3], -7%. The outcome in assay [5], in assay [6], in assay [7] and in assay [8] was inactive.

Consider `CCNc1cc(C(=O)N[C@@H](Cc2cccc(Cl)c2)[C@H](O)CNC(C)CCCC(C)C)cc(N2CCCCS2(=O)=O)c1` (stereo not given in full), for which the growth inhibition in assay [1] was 78% (active); in assay [4], 98% (active). For the same compound, the inhibition in assay [2] is 7%; in assay [3] it was -1%. The outcome in assay [5], in assay [6], in assay [7] and in assay [8] was inactive.

On to `CC(C)(C)c1ccc(CN2CCCCC(NC(=O)c3cc(-c4ccccc4F)cs3)C2)cc1` (stereo not given), for which the figures for the growth inhibition in assay [1] and in assay [4] were 99% (active) and 101% (active), respectively. Besides, the inhibition was 6% in assay [2] and 3% in assay [3]. Further, the result in assay [5], in assay [6], in assay [7] and in assay [8] was inactive.

With `Oc1ccccc1CNCc1ccc(-c2cnc(N3CCCC(c4ccccc4)C3)nc2)cc1` (stereo not given), the growth inhibition in assay [1] was 84% (active); in assay [4] it was 99% (active). Moreover, the results for the inhibition in assay [2] and in assay [3] were 6% and -4%, respectively. Also, the result in assay [5], in assay [6], in assay [7] and in assay [8] was inactive.

Take `Cc1cccc2[nH]c(-c3cccc(-c4cccc(NC(=O)CCc5cnc[nH]5)c4)c3)nc12`: the growth inhibition in assay [1] was 86% (active); in assay [4] it was 102% (active). The inhibition in assay [2] was 16%; in assay [3], 0%. Further, the outcome in assay [5], in assay [6], in assay [7] and in assay [8] was inactive.

Consider `CCN1CCN(c2ccc(Nc3c4ccccc4nc4ccccc34)cc2)CC1`, for which the growth inhibition was 100% (active) in assay [1] and 99% (active) in assay [4]. The figures for the inhibition in assay [2] and in assay [3] were 24% and -2%, respectively. The result in assay [5], in assay [6], in assay [7] and in assay [8] was inactive.

In the case of `Cc1[nH]c(C)c(-c2ccc(Oc3ccc(OC(F)(F)F)cc3)cc2)c(=O)c1I`, the growth inhibition in assay [1] is 96% (active); in assay [4] it was 95% (active). Further, the inhibition was 3% in assay [2] and -3% in assay [3]. The outcome in assay [5], in assay [6], in assay [7] and in assay [8] was inactive.

In the case of `CCOc1cc(C(C)C)ccc1C1CCN(CCCCNC(=O)c2ccc(NC(=O)c3ccc(Cl)cc3)cc2)CC1`, the growth inhibition in assay [1] was 98% (active); in assay [4], 101% (active). The inhibition in assay [2] is 32%; in assay [3] it was 2%. For the same compound, the result in assay [5], in assay [6], in assay [7] and in assay [8] was inactive.

For the compound `CCN(CC)C(=NCCCCCCN=C(/N=C(/N)Nc1ccc(Br)cc1)N(CC)CC)/N=C(/N)Nc1ccc(Br)cc1`, the growth inhibition in assay [1] is 95% (active); in assay [4], 96% (active). Further, the results for the inhibition in assay [2] and in assay [3] were -7% and -5%, respectively. Further, the outcome in assay [5], in assay [6], in assay [7] and in assay [8] was inactive.
